The values below come from ChEMBL document CHEMBL3988442, “University of Dundee, Small-Polar-MMV Screening Library” (2021).

Holding throughout (set-up): scale not given: direction of the effect not stated beside the values
Experiment [1] concerns the target Protein translocase subunit SecA (Escherichia coli (strain K12)) (UniProt P10408). Kind of experiment: Assay to Identify E. coli SecA ATPase Inhibitors. The experiment is classed as functional. To be noted: 30 µM.
Experiment [2] has as its target T1, Ubiquitin-activating enzyme e1, putative (Leishmania donovani (strain BPK282A1)) (UniProt E9BSI1).
T1 sequence (whole entry): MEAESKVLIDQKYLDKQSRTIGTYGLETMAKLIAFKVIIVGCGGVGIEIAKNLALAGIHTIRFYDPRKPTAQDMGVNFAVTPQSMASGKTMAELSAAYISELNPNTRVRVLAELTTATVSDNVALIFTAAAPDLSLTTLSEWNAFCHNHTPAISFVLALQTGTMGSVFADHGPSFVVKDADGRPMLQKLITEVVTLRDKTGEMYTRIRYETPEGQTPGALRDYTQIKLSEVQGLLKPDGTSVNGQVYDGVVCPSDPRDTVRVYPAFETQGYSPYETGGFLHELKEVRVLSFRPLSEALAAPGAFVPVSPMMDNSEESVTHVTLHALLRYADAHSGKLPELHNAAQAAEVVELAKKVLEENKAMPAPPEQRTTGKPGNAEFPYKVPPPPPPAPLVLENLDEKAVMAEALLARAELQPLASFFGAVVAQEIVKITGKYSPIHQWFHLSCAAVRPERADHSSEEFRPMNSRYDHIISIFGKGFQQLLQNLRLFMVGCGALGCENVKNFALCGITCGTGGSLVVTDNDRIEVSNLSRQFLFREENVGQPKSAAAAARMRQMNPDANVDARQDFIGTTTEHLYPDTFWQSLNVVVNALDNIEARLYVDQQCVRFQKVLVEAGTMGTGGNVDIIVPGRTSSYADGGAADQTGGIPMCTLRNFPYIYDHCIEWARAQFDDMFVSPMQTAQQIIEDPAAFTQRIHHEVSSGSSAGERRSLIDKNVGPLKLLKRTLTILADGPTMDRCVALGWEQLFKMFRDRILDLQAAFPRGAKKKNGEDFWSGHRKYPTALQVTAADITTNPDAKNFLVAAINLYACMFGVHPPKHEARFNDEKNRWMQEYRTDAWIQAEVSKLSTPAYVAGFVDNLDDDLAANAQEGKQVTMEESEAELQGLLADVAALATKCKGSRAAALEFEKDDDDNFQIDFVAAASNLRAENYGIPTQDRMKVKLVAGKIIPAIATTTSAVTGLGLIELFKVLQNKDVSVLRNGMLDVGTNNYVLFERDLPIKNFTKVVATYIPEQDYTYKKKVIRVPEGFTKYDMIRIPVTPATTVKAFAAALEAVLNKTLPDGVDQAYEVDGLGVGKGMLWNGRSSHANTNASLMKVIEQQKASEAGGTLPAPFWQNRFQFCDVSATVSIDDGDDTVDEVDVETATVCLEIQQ
Kind of experiment: Leishmania donovani Ubiquitin Activating Enzyme (LdE1). The experiment is classed as functional. To be noted: 30 µM.

Experiment [3] addresses AMP-activated protein kinase, AMPK (Homo sapiens) (UniProt P54646+O43741+P54619+Q9UGJ0+Q9Y478+Q13131+Q9UGI9). Kind of experiment: AMP-dependent Kinase enzyme assay. An in vitro enzyme assay that detects ADP turnover that is directly proportional to AMPK activity. This uses naive AMPK that is activated during the assay with MK-8722. The settings on record: 30 µM. The experiment is classed as functional.

The target of experiment [4] is Sialic acid-binding Ig-like lectin 9 (Homo sapiens) (UniProt Q9Y336). Kind of experiment: Hs-Siglec9 ALPHAscreen SOP 20170721. To be noted: 10 µM.
Experiment [5] has as its system Trypanosoma cruzi. Kind of experiment: Trypanosoma cruzi phosphomannomutase and mannose-1-phosphate guanylyltransferase assay. The experiment is classed as functional. The settings on record: 10 µM.
Experiment [6] deals with T2, Arginase-2, mitochondrial (Homo sapiens) (UniProt P78540).
T2 sequence (whole entry): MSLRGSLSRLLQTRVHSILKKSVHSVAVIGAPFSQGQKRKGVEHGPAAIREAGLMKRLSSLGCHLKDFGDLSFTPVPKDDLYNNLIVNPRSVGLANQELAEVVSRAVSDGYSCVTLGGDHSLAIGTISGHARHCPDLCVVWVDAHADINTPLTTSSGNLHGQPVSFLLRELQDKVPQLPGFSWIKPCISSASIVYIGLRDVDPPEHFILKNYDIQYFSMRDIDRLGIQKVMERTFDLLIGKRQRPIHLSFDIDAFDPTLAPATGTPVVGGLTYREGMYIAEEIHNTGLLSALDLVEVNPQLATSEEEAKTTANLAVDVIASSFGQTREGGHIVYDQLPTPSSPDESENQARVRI
Kind of experiment: in vitro enzyme assay to detect the production of urea directly proportional to the activity of Arginase II. Further: in the data most compounds retested in dose-response had high values. The experiment is classed as functional. The settings on record: 33.3 µM.

In experiment [7] the target is T3, Proteasome subunit beta (Trypanosoma cruzi) (UniProt O96673).
T3 sequence (whole entry): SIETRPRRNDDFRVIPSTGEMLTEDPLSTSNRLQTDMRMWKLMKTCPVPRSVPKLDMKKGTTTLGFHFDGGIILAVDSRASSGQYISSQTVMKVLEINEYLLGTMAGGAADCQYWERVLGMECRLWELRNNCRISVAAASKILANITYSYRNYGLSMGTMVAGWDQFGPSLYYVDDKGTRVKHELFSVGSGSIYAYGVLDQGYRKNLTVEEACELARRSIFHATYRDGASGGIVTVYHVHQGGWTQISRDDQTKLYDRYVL
Kind of experiment: Trypanosoma cruzi proteasome chymotrypsin-like activity (TcProtChymo) assay. Further: in the data most compounds retested in dose-response had high values. It counts as functional. To be noted: 9.37 µM.

For experiment [8], the species on record is Homo sapiens. Kind of experiment: To identify inhibition of the IFN signalling (Jak-Stat) pathway via expression of an eGFP reporter gene under the control of an IFN-stimulated response element (ISRE) containing MxA promoter. It counts as functional. To be noted: 30 µM.
For experiment [9], the target named is T4, Tyrosyl-tRNA synthetase, putative (Trypanosoma cruzi (strain CL Brener)) (UniProt Q4DSP6).
T4 sequence (whole entry): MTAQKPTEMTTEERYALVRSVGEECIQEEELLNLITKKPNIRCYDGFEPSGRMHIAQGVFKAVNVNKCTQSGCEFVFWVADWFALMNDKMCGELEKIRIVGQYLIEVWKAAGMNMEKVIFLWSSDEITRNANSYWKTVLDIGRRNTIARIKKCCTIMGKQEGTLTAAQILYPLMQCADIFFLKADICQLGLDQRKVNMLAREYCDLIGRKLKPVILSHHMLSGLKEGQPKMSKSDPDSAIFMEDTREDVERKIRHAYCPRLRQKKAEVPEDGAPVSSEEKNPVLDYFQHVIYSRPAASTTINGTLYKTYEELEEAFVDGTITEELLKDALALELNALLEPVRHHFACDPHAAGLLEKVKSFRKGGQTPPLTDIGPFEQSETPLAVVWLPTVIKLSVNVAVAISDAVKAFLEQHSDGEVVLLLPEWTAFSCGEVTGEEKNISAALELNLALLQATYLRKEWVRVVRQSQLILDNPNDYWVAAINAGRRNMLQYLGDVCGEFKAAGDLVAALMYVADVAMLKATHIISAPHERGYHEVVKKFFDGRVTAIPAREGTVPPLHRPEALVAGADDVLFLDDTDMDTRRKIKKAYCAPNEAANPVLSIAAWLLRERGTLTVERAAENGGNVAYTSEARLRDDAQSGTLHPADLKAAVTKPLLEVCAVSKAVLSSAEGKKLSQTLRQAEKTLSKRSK
Kind of experiment: Trypanosoma cruzi tyrosyl tRNA synthetase (TcYRS) _High Tyrosine SOP. Further: in the data most compounds retested in dose-response had high values. The experiment is classed as functional. The settings on record: 30 µM.

Experiment [10] deals with T4, Tyrosyl-tRNA synthetase, putative (Trypanosoma cruzi (strain CL Brener)). Kind of experiment: Trypanosoma cruzi tyrosyl tRNA synthetase (TcYRS) SOP. It counts as functional. To be noted: 30 µM.
Experiment [11] concerns the target Chromo domain-containing protein 1 (Saccharomyces cerevisiae (strain ATCC 204508 / S288c) (Baker's yeast)) (UniProt P32657). Kind of experiment: ScCHD-1 Enzyme Inhibition Assay. Further: in the data most compounds retested in dose-response had high values. The experiment is classed as functional. The settings on record: 30 µM.

For some assays here: Entries with a potency or affinity are not part of this list.

Sequence of Sialic acid-binding Ig-like lectin 9 (Homo sapiens) (Q9Y336 whole entry): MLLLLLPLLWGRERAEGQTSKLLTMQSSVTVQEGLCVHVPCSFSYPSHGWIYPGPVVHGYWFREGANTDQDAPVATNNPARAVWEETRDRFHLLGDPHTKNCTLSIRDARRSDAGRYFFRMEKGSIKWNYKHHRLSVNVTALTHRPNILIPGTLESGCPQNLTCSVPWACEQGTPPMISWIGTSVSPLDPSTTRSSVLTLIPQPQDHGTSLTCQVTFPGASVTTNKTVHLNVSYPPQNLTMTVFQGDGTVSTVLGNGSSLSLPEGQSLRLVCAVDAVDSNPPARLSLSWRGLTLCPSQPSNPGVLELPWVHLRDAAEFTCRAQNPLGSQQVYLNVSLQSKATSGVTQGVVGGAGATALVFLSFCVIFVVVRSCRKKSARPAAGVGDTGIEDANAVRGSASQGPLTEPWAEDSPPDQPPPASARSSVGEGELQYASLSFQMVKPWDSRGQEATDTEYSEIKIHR
Sequence of Protein translocase subunit SecA (Escherichia coli (strain K12)) (P10408 whole entry): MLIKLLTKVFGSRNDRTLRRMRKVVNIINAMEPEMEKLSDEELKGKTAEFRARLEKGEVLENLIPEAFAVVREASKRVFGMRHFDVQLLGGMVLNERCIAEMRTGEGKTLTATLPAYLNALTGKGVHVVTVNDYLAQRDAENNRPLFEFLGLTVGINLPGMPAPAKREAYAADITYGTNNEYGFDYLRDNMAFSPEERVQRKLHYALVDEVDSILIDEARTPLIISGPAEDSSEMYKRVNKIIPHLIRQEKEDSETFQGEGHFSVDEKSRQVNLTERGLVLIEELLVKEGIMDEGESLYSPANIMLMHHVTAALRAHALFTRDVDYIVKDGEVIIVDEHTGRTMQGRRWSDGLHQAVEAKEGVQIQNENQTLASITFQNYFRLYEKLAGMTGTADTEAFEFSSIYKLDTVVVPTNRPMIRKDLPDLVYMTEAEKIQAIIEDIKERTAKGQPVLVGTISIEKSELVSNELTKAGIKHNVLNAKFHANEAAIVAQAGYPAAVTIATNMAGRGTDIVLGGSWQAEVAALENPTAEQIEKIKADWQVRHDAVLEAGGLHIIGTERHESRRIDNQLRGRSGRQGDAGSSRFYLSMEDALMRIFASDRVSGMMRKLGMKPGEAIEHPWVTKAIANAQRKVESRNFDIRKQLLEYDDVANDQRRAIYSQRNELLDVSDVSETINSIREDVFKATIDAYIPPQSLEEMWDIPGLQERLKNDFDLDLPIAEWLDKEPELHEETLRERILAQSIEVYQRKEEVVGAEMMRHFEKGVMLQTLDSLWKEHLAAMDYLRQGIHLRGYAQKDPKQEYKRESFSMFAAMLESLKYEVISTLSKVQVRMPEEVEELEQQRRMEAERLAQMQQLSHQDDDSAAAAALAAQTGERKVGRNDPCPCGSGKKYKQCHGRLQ
Sequence of Chromo domain-containing protein 1 (Saccharomyces cerevisiae (strain ATCC 204508 / S288c) (Baker's yeast)) (P32657 whole entry, the tested form may be a part): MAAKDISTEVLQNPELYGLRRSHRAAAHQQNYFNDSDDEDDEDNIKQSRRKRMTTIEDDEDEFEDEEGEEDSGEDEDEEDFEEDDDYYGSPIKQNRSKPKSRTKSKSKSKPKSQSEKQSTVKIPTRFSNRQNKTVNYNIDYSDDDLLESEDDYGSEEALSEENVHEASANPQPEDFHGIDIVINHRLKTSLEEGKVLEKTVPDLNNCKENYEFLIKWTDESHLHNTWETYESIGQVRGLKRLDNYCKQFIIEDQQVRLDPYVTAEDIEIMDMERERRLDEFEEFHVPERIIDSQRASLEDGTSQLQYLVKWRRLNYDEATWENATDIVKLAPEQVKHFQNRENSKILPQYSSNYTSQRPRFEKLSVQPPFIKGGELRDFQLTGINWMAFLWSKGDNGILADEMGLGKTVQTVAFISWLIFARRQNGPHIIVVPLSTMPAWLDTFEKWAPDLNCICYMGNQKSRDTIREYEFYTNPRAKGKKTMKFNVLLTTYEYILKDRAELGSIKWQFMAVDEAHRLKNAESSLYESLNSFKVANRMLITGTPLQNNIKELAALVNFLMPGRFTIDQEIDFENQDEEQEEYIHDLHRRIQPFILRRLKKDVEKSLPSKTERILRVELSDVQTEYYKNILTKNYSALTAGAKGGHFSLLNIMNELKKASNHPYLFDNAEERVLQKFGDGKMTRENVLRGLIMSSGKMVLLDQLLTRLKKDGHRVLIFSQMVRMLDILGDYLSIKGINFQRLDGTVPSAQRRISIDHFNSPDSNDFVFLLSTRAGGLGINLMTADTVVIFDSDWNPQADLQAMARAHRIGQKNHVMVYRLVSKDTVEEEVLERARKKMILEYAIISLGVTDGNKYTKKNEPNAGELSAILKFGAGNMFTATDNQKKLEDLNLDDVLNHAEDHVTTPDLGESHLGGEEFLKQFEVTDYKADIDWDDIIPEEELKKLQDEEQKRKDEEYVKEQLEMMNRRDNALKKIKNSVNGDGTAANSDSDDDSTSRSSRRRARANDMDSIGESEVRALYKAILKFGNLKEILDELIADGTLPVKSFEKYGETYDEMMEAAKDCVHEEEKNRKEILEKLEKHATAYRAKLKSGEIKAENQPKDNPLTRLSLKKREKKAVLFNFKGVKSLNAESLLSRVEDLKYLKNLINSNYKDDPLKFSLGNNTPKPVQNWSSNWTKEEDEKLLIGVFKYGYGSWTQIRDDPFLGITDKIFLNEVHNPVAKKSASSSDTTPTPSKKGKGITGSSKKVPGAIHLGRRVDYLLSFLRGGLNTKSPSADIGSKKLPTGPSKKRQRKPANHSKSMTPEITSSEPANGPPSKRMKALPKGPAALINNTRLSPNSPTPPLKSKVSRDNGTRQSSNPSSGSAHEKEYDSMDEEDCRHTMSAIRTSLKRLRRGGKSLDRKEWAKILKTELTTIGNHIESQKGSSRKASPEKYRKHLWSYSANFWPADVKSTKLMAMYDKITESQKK

Turning to `O=C(Cn1cc(I)cn1)Nc1cccnc1`, the Percent Effect was -7.8% in experiment [1]; 0% in [2]; 2.58% in experiment [3]; 6.82% in experiment [4]; 1.85% in experiment [5]; -10.7% in experiment [6]. The Percent Effect in experiment [7] was 16.4%; in experiment [8], 4.4%; in [9], 3.19%; in experiment [10] it was 7.79%; in [11], -7.88%.
Regarding `COc1ccc(CN(Cc2cncn2C)CC2CCCO2)cc1OC` (stereo not given), the Percent Effect was -3.49% in experiment [1]; 12.2% in experiment [2]; 11.9% in experiment [3]; 0.383% in experiment [4]; -2.37% in [5]; 3.94% in experiment [6]. The Percent Effect in [7] is 9.52%; in experiment [8], -8.46%; in [9], 5.38%; in experiment [10], 11.7%; in experiment [11] it was -15%.
With `CC(C)NC(=O)C1CN(C(=O)c2ccc(F)cc2)CC12CCOCC2` (stereo not given), the Percent Effect is -0.326% in experiment [1]; 6.67% in experiment [2]; 1.28% in experiment [3]; -10.8% in experiment [4]; -11.8% in [5]; -7.22% in experiment [6]. In addition, the Percent Effect is 17.4% in experiment [7]; -8.73% in [8]; 1.06% in experiment [9]; 2.56% in [10]; -10.5% in [11].
For `CCc1cc(=O)[nH]c2nnc(SCC(=O)OC)n12`, the Percent Effect in [1] was 0.274%; in [2], 16.4%; in experiment [3], -5.37%; in experiment [4], -14.2%; in experiment [5], 3.72%; in [6], 18.2%. The Percent Effect in experiment [7] is 15.6%; in experiment [8], -0.951%; in experiment [9], 6.45%; in experiment [10], 17.5%; in experiment [11] it was -6.44%.
Take `COCC(O)CN(C)C(=O)NC1CCN(Cc2ccccn2)CC1` (stereo not given): the Percent Effect in experiment [1] was -2.64%; in experiment [2] it was 28.6%; in experiment [3], -7.26%; in [4], 1.62%; in experiment [5] it was 4.31%; in [6], -2.85%. Moreover, the Percent Effect in experiment [7] is 15.4%; in experiment [8], 7.67%; in experiment [9] it was 5.83%; in experiment [10] it was 24.4%; in [11] it was -8.51%.
Consider `Cc1cnc(CN2CCOC(Cn3nc(C)nc3C)C2)cn1` (stereo not given), for which the Percent Effect in experiment [1] was -1.64%; in [2], 17.7%; in experiment [3], -6.35%; in experiment [4], 2.13%; in experiment [5], 4.82%; in [6], 3.42%. The Percent Effect is 15.8% in [7]; -21.9% in [8]; 6.4% in experiment [9]; 24.1% in experiment [10]; -3.57% in experiment [11].
With `CCN1CC2(CCC1=O)CCN(C(=O)c1ccc(Cl)cc1O)CC2`, the Percent Effect in [1] is 0.161%; in experiment [2], 12.5%; in [3], -4.82%; in [4], 5.1%; in [5], 4.37%; in experiment [6], 25.6%. In addition, the Percent Effect in experiment [7] was 4.56%; in experiment [8], 19.3%; in experiment [9], 4.21%; in experiment [10] it was 15.4%; in experiment [11] it was -5.87%.
Turning to `CCCNC(=O)c1cc2c(nc1O)CCC(C)C2` (stereo not given), the Percent Effect was -3.98% in experiment [1]; 14.7% in experiment [2]; 2.01% in experiment [3]; -2.15% in [4]; 5.5% in [5]; -13.9% in experiment [6]. Besides, the Percent Effect in [7] is 9.06%; in experiment [8], -2.51%; in [9], 6.35%; in experiment [10], 10.3%; in [11] it was -8.5%.
For the molecule `Cc1ccc(CNC(=O)CCSCc2csc(C)n2)cn1`, the Percent Effect is -2.98% in experiment [1]; 17.7% in experiment [2]; -1.48% in experiment [3]; -3.29% in experiment [4]; 1.42% in experiment [5]; 4.18% in [6]. Besides, the Percent Effect is 0.0819% in [7]; 8.57% in experiment [8]; 0.493% in experiment [9]; 8.86% in experiment [10]; -3.92% in experiment [11].
As to `Cc1ncc(CN(C)C2CCCN(Cc3noc(C4CC4)n3)C2)s1` (stereo not given), the Percent Effect in [1] was -3.21%; in experiment [2], 5.26%; in experiment [3], -3.55%; in [4], 4.27%; in experiment [5], 7.52%; in experiment [6] it was -0.766%. For the same molecule, the Percent Effect in [7] was 8.02%; in experiment [8], 14.3%; in [9] it was 2.45%; in experiment [10], 12.2%; in [11], -9.03%.
